{
  "source": "PubChem BioAssay AID651954",
  "about": "(NMMLSC, 2012)",
  "note": "Out of some 1,500 compounds screened, about 160 (11%) were called active. Cut-off read from the data, not from the text of the source: active = inhibition above about 60%; inactive = the rest. The list is a sample of the results.",
  "data": [
    {"assay": "inhibitors of lytic granule exocytosis, confirmation, TALL-104 cells, flow cytometry, Cherry Pick01 (AID 651954);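 note: 0% = stimulated vehicle wells and 100% = unstimulated wells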", "conditions": "LAMP-1 externalization, at 10 µM, active compounds read high, stimulated with PMA plus thapsigargin", "values": [
      {"smiles": "COc1cccc(COc2ccc(N(C)S(=O)(=O)c3ccccc3)cc2)c1", "inhibition": "-7.06% (inactive)"},
      {"smiles": "Cc1cnc(C(=O)OCc2c(C)cc(C(C)(C)C)cc2C)cn1", "inhibition": "-3.52% (inactive)"},
      {"smiles": "CCOC(=O)C1(C)CCCN(C(=O)c2ccc(F)c(Cl)c2)C1", "note": "(stereo unspecified)", "inhibition": "-12.7% (inactive)"},
      {"smiles": "CC(=O)C[C@@H](O)CC(=O)[C@H]1OC(=O)CCCCCCc2ccccc21", "inhibition": "-13.1% (inactive)"},
      {"smiles": "CC(C)c1ccccc1OCC(O)CN(CC(O)COc1cccc2ccccc12)C(C)C", "note": "(stereo unspecified)", "inhibition": "87.3% (active)"},
      {"smiles": "COc1ccc(C2CC(c3cccs3)=NN2c2nc(C)c(C(C)=O)s2)cc1OC", "note": "(stereo unspecified)", "inhibition": "73.4% (active)"},
      {"smiles": "Cc1ccccc1CN1C[C@@H]2C[C@@H](c3cn(C)nc3-c3ccccc3)N3CCC[C@@]23C1=O", "inhibition": "-13.4% (inactive)"},
      {"smiles": "CC1CCN(c2ccc([N+](=O)[O-])cc2C(N)=O)CC1", "inhibition": "-4.56% (inactive)"},
      {"smiles": "CS(=O)(=O)N(CC(O)Cn1c2ccccc2c2ccccc21)c1cccc2ccccc12", "note": "(stereo unspecified)", "inhibition": "5.69% (inactive)"},
      {"smiles": "COc1cccc(CNc2nc(C(F)(F)F)nc3ccccc23)c1", "inhibition": "-14.3% (inactive)"},
      {"smiles": "Cc1cccc2sc(N(CCCN(C)C)C(=O)CCS(=O)(=O)c3ccccc3)nc12", "inhibition": "7.86% (inactive)"},
      {"smiles": "COc1ccc2sc(-c3ccc(N(C)C)cc3)c(-c3ccc4cc[nH]c4c3)c2c1", "inhibition": "-13.7% (inactive)"},
      {"smiles": "CCCC(=O)Nc1nc2ccc(NC(=O)c3c(F)c(F)c(OC)c(F)c3F)cc2s1", "inhibition": "-1.52% (inactive)"},
      {"smiles": "Cc1cccc(-c2nc3ccc(C(=O)NCCN4CCN(C)CC4)cc3nc2-c2cccc(C)c2)c1", "inhibition": "2.79% (inactive)"},
      {"smiles": "COc1ccc(-c2csc(Nc3ccc(O)cc3)n2)cc1", "inhibition": "-6.12% (inactive)"},
      {"smiles": "CCOC(=O)C1(CCOc2ccccc2)CCN(Cc2ccc(C#CCCO)cc2)CC1", "inhibition": "-4.45% (inactive)"},
      {"smiles": "CCc1ccc(-c2cc3c(=O)n(CC(=O)NCCCN4CCN(Cc5ccccc5)CC4)nc(C)n3n2)cc1", "inhibition": "34.9% (inactive)"},
      {"smiles": "CN(c1ccccc1)S(=O)(=O)c1ccc(C(=O)NCCc2ccccc2)cc1", "inhibition": "-3.54% (inactive)"},
      {"smiles": "COc1cccc(NC(=O)C2C(c3ccccc3)C2(Cl)Cl)c1", "note": "(stereo unspecified)", "inhibition": "0.14% (inactive)"},
      {"smiles": "CC(C)Cn1cnc2c(SCc3ccc(Cl)cc3)nc(N)nc21", "inhibition": "-12.1% (inactive)"},
      {"smiles": "COc1ccc(-c2cc(C(=O)N(C)Cc3ccccc3)c3ccccc3n2)cc1", "inhibition": "-6.15% (inactive)"},
      {"smiles": "CCN1C(=O)[C@H]2[C@@H](c3ccc(-c4ccc(F)cc4)cc3)N[C@@](Cc3ccccc3)(C(=O)OC)[C@H]2C1=O", "inhibition": "-2.41% (inactive)"},
      {"smiles": "COc1cccc(CN(C)CC(O)COC(c2ccccc2)c2ccccc2C)c1", "note": "(stereo unspecified)", "inhibition": "-4.22% (inactive)"},
      {"smiles": "COc1ccc(CC(N)c2csc(NC(=O)Nc3ccc(C(C)C)cc3)n2)cc1", "note": "(stereo unspecified)", "inhibition": "11.2% (inactive)"},
      {"smiles": "COc1cccc(CN(C)CC2CCCN(CCc3ccc(Cl)cc3)C2)c1OC", "note": "(stereo unspecified)", "inhibition": "-10.6% (inactive)"},
      {"smiles": "Brc1ccccc1C1Nc2cccc3cccc(c23)N1", "inhibition": "106% (active)"},
      {"smiles": "CCCCC[C@H](C)N1C[C@@H](COCc2ccccc2)Oc2cc(N3CC[C@@H](N(C)C)C3)ccc2S1(=O)=O", "inhibition": "16.6% (inactive)"},
      {"smiles": "Cc1ccc(NC(=O)c2cc(-c3ccc(C)o3)nc3ccccc23)nc1", "inhibition": "-10.9% (inactive)"},
      {"smiles": "COc1ccc(CCNC(=O)C2CC3Cn4c(nc5cc(C)c(C)cc54)C3N2C)cc1", "note": "(stereo unspecified)", "inhibition": "-13.9% (inactive)"},
      {"smiles": "Nc1c(C(=O)c2cccs2)sc2nsc(SCCN3CCCCC3)c12", "inhibition": "22% (inactive)"},
      {"smiles": "O=C(Nc1ccccc1)c1cccnc1Nc1ccccc1", "inhibition": "-4% (inactive)"},
      {"smiles": "Cc1cccc(N2CCC(NCc3c(C(=O)N4CCCCC4)nc4c(C)cccn34)CC2)c1", "inhibition": "-4.45% (inactive)"},
      {"smiles": "COc1ccc(-c2cc(NC=O)c3ncc(-c4ccccc4)n3c2)cc1OC", "inhibition": "80.3% (active)"},
      {"smiles": "C=CCn1c(SCc2csc(C)n2)nc2scc(-c3ccc(C)o3)c2c1=O", "inhibition": "-12.8% (inactive)"},
      {"smiles": "CN1CCN(C2Cc3ccc(Cl)cc3Sc3ccc(F)cc32)CC1", "note": "(stereo unspecified)", "inhibition": "15% (inactive)"},
      {"smiles": "CCCC(C(=O)n1nc(C)cc1C)C(NS(=O)(=O)c1ccc(C)cc1)c1ccccc1", "note": "(stereo unspecified)", "inhibition": "1.32% (inactive)"},
      {"smiles": "COc1ccccc1CN1CCN(C(c2ccccc2)c2ccccc2)CC1", "inhibition": "-12.1% (inactive)"},
      {"smiles": "O=C(COc1ccc(Cl)cc1)N1CCN(c2cccc(C(F)(F)F)c2)CC1", "inhibition": "5.85% (inactive)"},
      {"smiles": "COc1cccc(CNc2nc(NCc3ccccc3OC)nc3ccsc23)c1", "inhibition": "35.8% (inactive)"},
      {"smiles": "Cn1sc(=O)c2cc(S(=O)(=O)NC3CC3)ccc21", "inhibition": "79.8% (active)"},
      {"smiles": "Cc1cccc(N(CC(=O)Nc2ccc(-c3nc4ccc(C)cc4s3)cc2)S(C)(=O)=O)c1", "inhibition": "29% (inactive)"},
      {"smiles": "O=S(=O)(c1ccccc1)N(Cc1cccc(F)c1)c1ccccc1", "inhibition": "-7.22% (inactive)"},
      {"smiles": "CCOc1ccc(Cl)cc1-c1cc(C(=O)NCc2cccs2)[nH]n1", "inhibition": "66.4% (active)"},
      {"smiles": "COc1ccccc1C1=Nc2cccc3cccc(c23)N1", "inhibition": "-15.4% (inactive)"},
      {"smiles": "COc1ccc(Oc2cn[nH]c2-c2ccc(OC)cc2O)cc1", "inhibition": "-11.7% (inactive)"},
      {"smiles": "CS(=O)(=O)N(Cc1ccc(Cl)cc1)c1ccc(C(=O)NCCSCc2ccco2)cc1", "inhibition": "17.9% (inactive)"},
      {"smiles": "O=C(Nc1ccc(Cl)cc1)Nc1nnc(/C=C/c2ccccc2)s1", "inhibition": "-2.86% (inactive)"},
      {"smiles": "COC(=O)[C@H](Cc1ccccc1)NC(=O)[C@@H]1C[C@H]1[C@@H](NC(=O)OCc1ccccc1)c1ccccc1", "inhibition": "48% (inactive)"},
      {"smiles": "CC(CC(=O)Nc1cc(C(F)(F)F)ccc1Cl)c1ccccc1", "note": "(stereo unspecified)", "inhibition": "0.82% (inactive)"},
      {"smiles": "CN(C)CCNC(=O)c1ccc(-c2cn3c(-c4ccc(Oc5ccccc5)cc4)cnc3cn2)cc1", "inhibition": "87.2% (active)"},
      {"smiles": "Oc1ccccc1-c1cc(-c2ccc(Cl)cc2)n[nH]1", "inhibition": "-11.6% (inactive)"},
      {"smiles": "COc1ccc(CCNCc2c(-c3ccccc3)n(C)c3ccccc23)cc1", "inhibition": "6.74% (inactive)"},
      {"smiles": "O=C(NC(=O)c1ccccc1N1CCCCC1)Nc1ccc(Br)cc1", "inhibition": "-13.3% (inactive)"},
      {"smiles": "CC(=O)Nc1ccc(-c2csc(NC(=O)Nc3ccccc3)n2)cc1", "inhibition": "55.2% (inactive)"},
      {"smiles": "OCCNc1nc(Nc2ccc(Cl)c(Cl)c2)nc2ccccc12", "inhibition": "-11.3% (inactive)"},
      {"smiles": "CCCCc1ccc(NC(=S)NCCCN2CCOCC2)cc1", "inhibition": "-11.7% (inactive)"},
      {"smiles": "COc1ccc(OC)c(NC(=O)CN(C)CCOc2ccc(Br)cc2)c1", "inhibition": "-14.9% (inactive)"},
      {"smiles": "CCOC(=O)C1(CCOc2ccccc2)CCN(Cc2cc(OC)c(O)cc2Cl)CC1", "inhibition": "-6.73% (inactive)"},
      {"smiles": "COc1ccc(-c2cn[nH]c2-c2ccc(OC)cc2)cc1", "inhibition": "2.16% (inactive)"},
      {"smiles": "Cc1ccc(-c2ccnc3nc(Sc4ncc(C(F)(F)F)cc4Cl)nn23)cc1", "inhibition": "-4.56% (inactive)"},
      {"smiles": "COc1ccc(-c2oc3ncnc(NCCCO)c3c2-c2ccc(OC)cc2)cc1", "inhibition": "-0.03% (inactive)"},
      {"smiles": "O=S(=O)(Nc1ccc(O)c2ccccc12)c1ccc(OC(F)(F)F)cc1", "inhibition": "-11.4% (inactive)"},
      {"smiles": "O=C(NCc1ccccc1)C(c1ccccc1)N(C(=O)c1csnn1)c1ccc(F)cc1", "note": "(stereo unspecified)", "inhibition": "-12.2% (inactive)"},
      {"smiles": "Cc1oc(-c2ccccc2Cl)[n+]([O-])c1C", "inhibition": "-3.08% (inactive)"},
      {"smiles": "COc1ccccc1N1CCN(c2ncnc3sc(C)c(-c4ccccc4)c23)CC1", "inhibition": "-3.66% (inactive)"},
      {"smiles": "Cc1nc(-c2ccc(Cl)cc2)sc1C1(C)CC(c2ccc(Br)cc2)=NO1", "note": "(stereo unspecified)", "inhibition": "-3.75% (inactive)"}
    ]}
  ]
}
